Compound activity deposited in PubChem by several laboratories.
MsrA act – activators of bovine methionine sulfoxide reductase A; purified bovine MsrA, absorbance read-out; activation, % at 10.6 µM; hit rate 0.3% among 360,000; AID 602163; in the data active means activation above about 7.5%
ABCB6 inh 2 – inhibitors of human ABC transporter ABCB6. Q9NP58. K562-ABCB6 porphyrin accumulation, flow cytometry, 1 h; active compounds read low. fluorescence ratio to DMSO, % at 10 µM. hit rate 0.19% among 360,000. AID 602162;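 active means fluorescence ratio to DMSO below 75%, the collection mean minus 3 SD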;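 further: signal is porphyrin accumulated inside mitochondria; lower ratio means ABCB6 inhibition with less porphyrin fluorescence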
Target sequence (Q9NP58 whole entry, looked up): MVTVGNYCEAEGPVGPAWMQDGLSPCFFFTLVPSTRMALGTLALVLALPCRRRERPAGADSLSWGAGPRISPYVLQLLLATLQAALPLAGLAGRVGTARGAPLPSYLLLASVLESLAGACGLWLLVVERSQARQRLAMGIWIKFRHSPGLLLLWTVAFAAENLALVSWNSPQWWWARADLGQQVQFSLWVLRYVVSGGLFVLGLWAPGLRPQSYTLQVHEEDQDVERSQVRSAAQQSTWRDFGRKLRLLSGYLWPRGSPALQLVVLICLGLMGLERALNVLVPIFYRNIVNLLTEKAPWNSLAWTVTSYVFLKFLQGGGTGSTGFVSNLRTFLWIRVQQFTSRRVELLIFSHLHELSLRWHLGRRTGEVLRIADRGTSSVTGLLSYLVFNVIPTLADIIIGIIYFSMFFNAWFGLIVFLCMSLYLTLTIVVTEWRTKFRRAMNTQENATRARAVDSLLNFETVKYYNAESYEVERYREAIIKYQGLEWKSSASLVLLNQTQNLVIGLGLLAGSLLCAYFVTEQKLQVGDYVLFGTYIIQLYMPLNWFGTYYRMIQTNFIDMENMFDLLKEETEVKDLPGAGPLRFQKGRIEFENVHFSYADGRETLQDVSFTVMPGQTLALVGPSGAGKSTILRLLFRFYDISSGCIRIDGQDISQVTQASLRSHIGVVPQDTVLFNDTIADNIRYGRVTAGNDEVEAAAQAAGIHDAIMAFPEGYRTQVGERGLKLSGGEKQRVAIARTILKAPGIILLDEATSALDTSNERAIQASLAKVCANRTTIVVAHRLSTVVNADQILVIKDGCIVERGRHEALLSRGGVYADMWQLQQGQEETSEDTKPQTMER
MsrA inh – inhibitors of bovine MsrA; inhibition, % at 15.5 µM; hit rate 0.75% among 360,000; AID 651718; purified bovine MsrA, absorbance read-out; in the data active means inhibition above about 4.5%
SMARCA2 act – increases SMARCA2 function in MMTV reporter cells; MG213 cells, MMTV-luciferase reporter, dexamethasone, overnight; activation, % at 9.1 µM; hit rate 1% among 370,000; in the data active means activation above about 7.8%
ABCB6 blocker 1 – inhibitors of human ABC transporter ABCB6; shares compounds with ABCB6 inh 2; ratio response (% of DMSO), % at 10 µM; AID 602430; 700 tested, under 10 active; K562-ABCB6 porphyrin accumulation, flow cytometry, 1 h; active compounds read low;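 active means repeat-averaged ratio response below 75% of DMSO, the collection mean minus 3 SD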;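 further: median porphyrin fluorescence at 575 nm with 488 nm excitation from mitochondria; lower ratio means less porphyrin signal so ABCB6 inhibition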
MsrA activ conf – bovine methionine sulfoxide reductase A activation confirmed | shares compounds with MsrA act | purified bovine MsrA, absorbance read-out | activation, % at 10.6 µM | hit rate 12% among 1,000 | AID 602270; in the data active means activation above about 4%;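 further: enzyme coupled to thioredoxin and thioredoxin reductase with NADPH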
SMARCA2 conf – confirmation of SMARCA2 (BRM) function activators; shares compounds with SMARCA2 act; MG213 cells, MMTV-luciferase with dexamethasone, luminescence, overnight; MG213 cells expressing E1A, Rb sequestered; DMSO wells 0%, reference activator 100%; activation, % at 9.1 µM; hit rate 30% among 3,500;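 active means activation above its plate's cutoff, the mean activation of tested wells plus 3 SD, cut at about 7.9% in these data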
VP16 Luc act – GAL4-VP16 reporter activation counter-screen. hit rate 41% among 3,500. activation, % at 9.1 µM. HEK293 GAL4-VP16 pG5luc reporter, luciferase luminescence; scaled: DMSO wells 0%, SAHA wells 100%. shares compounds with SMARCA2 act;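 active means activation above the solvent-only control well mean plus 3 SD, averaged across control plates, cut at about 5.2% in these data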
Large screens that a line does not name were inactive (follow-up assays come after a bar, where shown). Sampled rows, rich in hits. Any-hit rate of the full collection: about 2.1%.

O=C(CSc1ccc2ccccc2c1Br)Nc1cccc(S(=O)(=O)NC2=NCCCCC2)c1	ABCB6 inh 2 67.0 | ABCB6 blocker 1 inactive
CN(Cc1ccccc1)S(=O)(=O)c1cccc(C(=O)OCc2cccc(C(F)(F)F)c2)c1	none (no result: MsrA act, ABCB6 inh 2, MsrA inh)
CC(=O)NC(Cc1c[nH]c2ccccc12)C(=O)N1CCc2ccccc2C1 (centres undefined)	ABCB6 inh 2 69.0 | ABCB6 blocker 1 inactive
O=S(=O)(NCC1CCCO1)c1cc(Cl)ccc1Br (centres undefined)	ABCB6 inh 2 24.0 | ABCB6 blocker 1 inactive
CC(c1ccccc1)n1cc(C(=O)N2CCCN(Cc3ccccc3)CC2)nn1 (centres undefined)	none (no result: MsrA act, ABCB6 inh 2, MsrA inh)
COc1ccc(CC(=O)Nc2c3c(nn2-c2ccccc2C)CS(=O)C3)cc1 (centres undefined)	ABCB6 inh 2 59.0, SMARCA2 act 8.7 | ABCB6 blocker 1 inactive | SMARCA2 conf inactive | VP16 Luc act inactive
CCC(C)NS(=O)(=O)c1ccc2[nH]c(=O)oc2c1 (centres undefined)	none (no result: MsrA act, ABCB6 inh 2, MsrA inh)
Cc1ccsc1/C=N/n1c(-c2cc(-c3ccccc3)n[nH]2)n[nH]c1=S	none
Nc1ccc(-c2cnc3ccccc3n2)cc1	none
O=C(c1ccccc1)C(C(=O)N1CCc2ccccc2C1)n1ccccc1=O (centres undefined)	ABCB6 inh 2 73.0 | ABCB6 blocker 1 inactive
CC1(C)CC(=O)C=C(Nc2cc(-c3ccccc3)[nH]n2)C1	ABCB6 inh 2 47.0 | ABCB6 blocker 1 inactive
CCSc1nc2sc3c(c2c(=O)[nH]1)CC(C)(CC)OC3 (centres undefined)	ABCB6 inh 2 61 | ABCB6 blocker 1 inactive
Cc1c(Br)cccc1NC(=O)C1(C)CCN1C(C)C (centres undefined)	none
Cn1c(=O)c2c(ncn2CC(=O)N(Cc2ccccc2)c2ccccn2)n(C)c1=O	ABCB6 inh 2 71.0 | ABCB6 blocker 1 inactive
Cc1cccc(C(=O)OCC(=O)NCCCc2ccccc2)c1O	ABCB6 inh 2 18.0 | ABCB6 blocker 1 inactive
CC(C)c1ccc(NC(=O)C2(C)Cc3c(-c4ccc5c(c4)OCO5)ccnc3O2)cc1 (centres undefined)	none
Cc1ccc(-n2c(SCC(=O)Nc3ccccc3-c3ccccc3)nnc2-c2cnccn2)cc1	none (no result: MsrA act, ABCB6 inh 2, MsrA inh)
CCCOc1ccc(-c2nc(=S)[nH][nH]2)cc1	MsrA act 9.2, ABCB6 inh 2 69.0 | ABCB6 blocker 1 inactive | MsrA activ conf inactive
Cc1cccc(NC(=O)COC(=O)CCCC2=NS(=O)(=O)c3ccccc3N2)c1	none
O=c1c2c3c(sc2n2cnnc2n1CCc1ccccc1)CCCC3	ABCB6 inh 2 66.0 | ABCB6 blocker 1 inactive
CC(Oc1ccc2c3c(c(=O)oc2c1)CCCC3)C(=O)NCc1cccnc1 (centres undefined)	ABCB6 inh 2 58.0 | ABCB6 blocker 1 inactive
CCc1ccc(S(=O)(=O)Nc2cc(SCC(=O)O)c(O)c3ccccc23)cc1	none
Cc1ccc2nc(/C(C#N)=C\c3ccc(Oc4ccc([N+](=O)[O-])cn4)cc3)[nH]c2c1	none
O=C(CSc1nnc2c(Cl)cc(C(F)(F)F)cn12)N(Cc1ccccc1)Cc1ccccc1	ABCB6 inh 2 74 | ABCB6 blocker 1 inactive
O=C1NC2(CCCCC2)C(=O)N1c1cccc(Cl)c1	ABCB6 inh 2 73 | ABCB6 blocker 1 inactive
CC(NC(=O)COc1ccc(/C=N/NS(=O)(=O)c2ccccc2)cc1)c1ccccc1 (centres undefined)	ABCB6 inh 2 69 | ABCB6 blocker 1 inactive
COc1ccc(CN2CCC(CNC(=O)Nc3ccc(Cl)cc3)CC2)cc1	none (no result: MsrA act, ABCB6 inh 2, MsrA inh)
O=C(COC(=O)c1ncc(Cl)c(Cl)c1Cl)c1ccc(Cl)s1	ABCB6 inh 2 72.0 | ABCB6 blocker 1 inactive
CCOC(=O)C1CCN(S(=O)(=O)c2cc(Cl)c(C)cc2OC)CC1	none | ABCB6 blocker 1 inactive
CCN(CC)C(=O)[C@H]1CC(CC(=O)NCc2ccc(OC)c(OC)c2)C(=O)N2CCc3c([nH]c4ccc(OC)cc34)[C@]12C (some centres undefined)	ABCB6 inh 2 64.0 | ABCB6 blocker 1 inactive
C=C(C)Cn1c(SCC(=O)N/N=C(\C)c2ccc([N+](=O)[O-])cc2)nnc1-c1ccc(Br)cc1	none (no result: MsrA act, ABCB6 inh 2, MsrA inh)
Cc1cccc(COC[C@H](Cc2ccccc2)N2CCN(C(=O)c3cc(Cl)cc(Cl)c3)CCC2=O)c1	none
CCOC(=O)[C@@H]1CSCCS(=O)(=O)N1Cc1ccccc1	none (no result: MsrA act, ABCB6 inh 2, MsrA inh)
Cc1ccc(Nc2nc(-c3cccnc3)nc3ccccc23)cc1	ABCB6 inh 2 71.0 | ABCB6 blocker 1 inactive
CC(=O)CN1C(=O)NC(c2ccccc2)(c2ccccc2)C1=O	ABCB6 inh 2 46 | ABCB6 blocker 1 inactive
CSc1ccccc1C(=O)Nc1ccc(C)c(C)c1	none
CC(C)(C)c1cc(NC(=O)COC(=O)c2ccc3c(=O)n4c(nc3c2)CCC4)n(-c2ccccc2)n1	ABCB6 inh 2 69 | ABCB6 blocker 1 inactive
CCN(CC(=O)Nc1c(F)cccc1F)C(=O)c1ccc(C#N)cc1	ABCB6 inh 2 70 | ABCB6 blocker 1 inactive
CCOC(=O)Cn1cc(CN2C(C(=O)OC)CN(Cc3ccc(Cl)cc3)CCS2(=O)=O)nn1 (centres undefined)	none (no result: MsrA act, ABCB6 inh 2, MsrA inh)
CCCCCN(C(=O)CCC(=O)OCC(=O)Nc1cccc(CC)c1)c1c(N)n(CCCC)c(=O)[nH]c1=O	ABCB6 inh 2 74 | ABCB6 blocker 1 inactive
Cc1c(NC(C)c2cc(Cl)ccc2O)c(=O)n(-c2ccccc2)n1C (centres undefined)	none
COP(=O)(O)C(C)NC(=O)OCc1ccccc1 (centres undefined)	none (no result: MsrA act, ABCB6 inh 2, MsrA inh)
CSCCC(NC(N)=O)C(=O)N(C)CC(=O)Nc1cc(C)ccc1C (centres undefined)	ABCB6 inh 2 69 | ABCB6 blocker 1 inactive
COC(=O)CC[C@H](/C=C/C(=O)OC(C)(C)C)Sc1ccc(C(C)(C)C)cc1	none (no result: MsrA act, ABCB6 inh 2, MsrA inh)
O=C(O)CC/C(=C\c1ccc(Cl)c([N+](=O)[O-])c1)c1nc2ccccc2s1	ABCB6 inh 2 72.0 | ABCB6 blocker 1 inactive
C/C=C(\C)CN1CCN(c2cccc(C)c2C)CC1	ABCB6 inh 2 24 | ABCB6 blocker 1 inactive
CCOC(=O)C1CCN(S(=O)(=O)c2ccc(Br)c(OCC)c2)CC1	none | ABCB6 blocker 1 inactive
O=C(NCc1cccs1)c1nc2c(nnn2Cc2ccccc2Cl)c(=O)[nH]1	ABCB6 inh 2 70.0 | ABCB6 blocker 1 inactive
COc1ccccc1C1C(C#N)=C(N)N(N(C)C)C2=C1C(=O)CC(C)(C)C2 (centres undefined)	ABCB6 inh 2 51 | ABCB6 blocker 1 inactive
CCOC(=O)C1CCN(S(=O)(=O)c2ccc(NC(=O)OC)cc2)CC1	none | ABCB6 blocker 1 inactive
